Experimental data as given in PubChem BioAssay (EPA / NIEHS).
Activity calls are given as the source filed them. Rule for the calls: active = hit-call score of the fitted dose curve at least 0.9, where 1 is the maximum; inactive = score below 0.9.

Columns and labels:
[1] = read-out: Macrophage colony-stimulating factor (MCSF), CSF1 (gene 1435); experiment: BSK_CASM3C_MCSF: BioMAP Diversity Plus: CASM3C Assay for Macrophage colony-stimulating factor (MCSF) Biomarker Activity (AID 2283044); conditions: primary human coronary artery smooth muscle cells; actives raise or lower the signal;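 note: M-CSF protein amount quantified by ELISA after 24 h exposure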
[2] = read-out: Low-density lipoprotein receptor (LDLR), LDLR (gene 3949); experiment: BSK_CASM3C_LDLR: BioMAP Diversity Plus: CASM3C Assay for Low-density lipoprotein receptor (LDLR) Biomarker Activity (AID 2283045); conditions: primary human coronary artery smooth muscle cells; actives raise or lower the signal;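 note: LDLR protein level on the cell surface quantified by ELISA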
[3] = read-out: Monocyte Chemoattractant Protein-1 (MCP1), CCL2 (gene 6347); experiment: BSK_CASM3C_MCP1: BioMAP Diversity Plus: CASM3C Assay for Monocyte Chemoattractant Protein-1 (MCP1) Biomarker Activity (AID 2283046); conditions: primary human coronary artery smooth muscle cells; actives raise or lower the signal;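 note: MCP-1 level quantified by ELISA 24 h after dosing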
[4] = BSK_CASM3C_Proliferation: Cell Proliferation Assessment in the BioMAP Diversity Plus: CASM3C Assay (AID 2283047); conditions: primary human coronary artery smooth muscle cells;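 note: sulforhodamine B total protein stain as relative cell number at 560 nm; sub-confluent cells exposed 48 h before staining; fitted both ways against DMSO so gain or loss of cell number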
[5] = read-out: Monokine induced gamma interferon (MIG), CXCL9 (gene 4283); experiment: BSK_CASM3C_MIG: BioMAP Diversity Plus: CASM3C Assay for Monokine induced gamma interferon (MIG) Biomarker Activity (AID 2283048); conditions: primary human coronary artery smooth muscle cells; actives raise or lower the signal;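 note: MIG protein level measured by ELISA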
[6] = read-out: serum amyloid A (SAA), SAA1 (gene 6288); experiment: BSK_CASM3C_SAA: BioMAP Diversity Plus: CASM3C Assay for serum amyloid A (SAA) Biomarker Activity (AID 2283049); conditions: primary human coronary artery smooth muscle cells; actives raise or lower the signal;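 note: SAA protein level quantified by ELISA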
[7] = BSK_CASM3C_SRB: Viability Assessment in the BioMAP Diversity Plus: CASM3C Assay (AID 2283050); conditions: primary human coronary artery smooth muscle cells;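 note: total protein by SRB staining as cytotoxicity measure in parallel cultures; cells exposed to compound for 24 h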
[8] = read-out: Thrombomodulin, THBD (gene 7056); experiment: BSK_CASM3C_Thrombomodulin: BioMAP Diversity Plus: CASM3C Assay for Thrombomodulin Biomarker Activity (AID 2283051); conditions: primary human coronary artery smooth muscle cells; actives raise or lower the signal;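 note: thrombomodulin protein level measured by ELISA 24 h after dosing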
[9] = read-out: Tissue Factor, F3 (gene 2152); experiment: BSK_CASM3C_TissueFactor: BioMAP Diversity Plus: CASM3C Assay for Tissue Factor Biomarker Activity (AID 2283052); conditions: primary human coronary artery smooth muscle cells; actives raise or lower the signal;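 note: cell surface tissue factor protein level read by ELISA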
[10] = read-out: Interferon-gamma inducible Protein 10 (IP10), CXCL10 (gene 3627); experiment: BSK_hDFCGF_IP10: BioMAP Diversity Plus: hDFCGF Assay for Interferon-gamma inducible Protein 10 (IP10) Biomarker Activity (AID 2283053); conditions: primary human foreskin fibroblasts; actives raise or lower the signal
Procedure, shortened: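 Primary foreskin fibroblasts, human; 24 h compound exposure; IP-10 by ELISA; bidirectional fit vs DMSO.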

[11] = read-out: Urokinase-type plasminogen activator receptor (uPAR), PLAUR (gene 5329); experiment: BSK_CASM3C_uPAR: BioMAP Diversity Plus: CASM3C Assay for Urokinase-type plasminogen activator receptor (uPAR) Biomarker Activity (AID 2283054); conditions: primary human coronary artery smooth muscle cells; actives raise or lower the signal;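 note: cell-surface uPAR protein level quantified by ELISA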
[12] = read-out: Vascular cell adhesion molecule 1 (VCAM1), VCAM1 (gene 7412); experiment: BSK_CASM3C_VCAM1: BioMAP Diversity Plus: CASM3C Assay for Vascular cell adhesion molecule 1 (VCAM1) Biomarker Activity (AID 2283055); conditions: primary human coronary artery smooth muscle cells; actives raise or lower the signal;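 note: VCAM-1 protein level quantified by ELISA on the cells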
[13] = read-out: Collagen III, COL3A1 (gene 1281); experiment: BSK_hDFCGF_CollagenIII: BioMAP Diversity Plus: hDFCGF Assay for Collagen III Biomarker Activity (AID 2283056); conditions: primary human foreskin fibroblasts; actives raise or lower the signal
Procedure, shortened: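 Human foreskin primary fibroblasts were exposed to test chemicals for 24 h, after which collagen III was quantified by ELISA. Activity was fitted bidirectionally against DMSO as negative control and baseline.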

[14] = read-out: Epidermal growth factor receptor (EGFR), EGFR (gene 1956); experiment: BSK_hDFCGF_EGFR: BioMAP Diversity Plus: hDFCGF Assay for Epidermal growth factor receptor (EGFR) Biomarker Activity (AID 2283057); conditions: primary human foreskin fibroblasts; actives raise or lower the signal
Procedure, shortened: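 hDFCGF system, primary human foreskin fibroblasts; compound 24 h; EGFR measured by ELISA; DMSO = negative control/baseline; bidirectional fitting.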

[15] = read-out: Interleukin-8 (IL8), CXCL8 (gene 3576); experiment: BSK_hDFCGF_IL8: BioMAP Diversity Plus: hDFCGF Assay for Interleukin-8 (IL8) Biomarker Activity (AID 2283058); conditions: primary human foreskin fibroblasts; actives raise or lower the signal
Procedure, shortened: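 hDFCGF human dermal fibroblasts; 24 h chemical exposure; IL-8 by ELISA; bidirectional curve fit vs DMSO baseline; gain or loss of signal scored.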

[16] = BSK_hDFCGF_Proliferation: Cell Proliferation Assessment in the BioMAP Diversity Plus: hDFCGF Assay (AID 2283059); conditions: primary human foreskin fibroblasts;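 note: curves fitted for both rise and fall of signal versus DMSO baseline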
Procedure, shortened: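 Steps: dose primary human dermal fibroblasts (foreskin); […] fix in 10% TCA; stain with 0.1% SRB; read 560 nm; fit gain or loss of signal against DMSO.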

[17] = read-out: Macrophage colony-stimulating factor (MCSF), CSF1 (gene 1435); experiment: BSK_hDFCGF_MCSF: BioMAP Diversity Plus: hDFCGF Assay for Macrophage colony-stimulating factor (MCSF) Biomarker Activity (AID 2283060); conditions: primary human foreskin fibroblasts; actives raise or lower the signal
Procedure, shortened: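 Human foreskin primary fibroblasts were treated with test chemical for 24 h, and M-CSF was then measured by ELISA. Data were fitted bidirectionally against DMSO as the negative control and activity baseline.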

[18] = BSK_hDFCGF_SRB: Viability Assessment in the BioMAP Diversity Plus: hDFCGF Assay (AID 2283061); conditions: primary human foreskin fibroblasts;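 note: cells exposed to compound for 24 h before the read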
Procedure, shortened: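 Human foreskin primary fibroblasts were treated with compound and assessed 24 h after dosing. Total protein was measured by sulforhodamine B staining (0.1% SRB after 10% TCA fixation, 560 nm read) as a cytotoxicity marker, with bidirectional fitting against DMSO baseline.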

[19] = read-out: TIMP metallopeptidase inhibitor 1 (TIMP1), TIMP1 (gene 7076); experiment: BSK_hDFCGF_TIMP1: BioMAP Diversity Plus: hDFCGF Assay for TIMP metallopeptidase inhibitor 1 (TIMP1) Biomarker Activity (AID 2283062); conditions: primary human foreskin fibroblasts; actives raise or lower the signal
Procedure, shortened: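 Primary human foreskin fibroblasts in the hDFCGF system were dosed with compound for 24 h, then TIMP-1 was measured by ELISA. Activity was fitted bidirectionally relative to DMSO control; parallel SRB staining assessed cytotoxicity.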

[20] = read-out: Monokine induced gamma interferon (MIG), CXCL9 (gene 4283); experiment: BSK_hDFCGF_MIG: BioMAP Diversity Plus: hDFCGF Assay for Monokine induced gamma interferon (MIG) Biomarker Activity (AID 2283063); conditions: primary human foreskin fibroblasts; actives raise or lower the signal
Procedure, shortened: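 ELISA read-out of MIG from primary human dermal fibroblasts 24 h post-dosing. Gain or loss of signal fitted bidirectionally, DMSO as baseline.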

CCN(CC)C(=O)C(Cl)=C(C)OP(=O)(OC)OC
outcome [1]: inactive | outcome [2]: inactive | outcome [3]: inactive | outcome [4]: inactive | outcome [5]: inactive | outcome [6]: inactive | outcome [7]: inactive | outcome [8]: inactive | outcome [9]: inactive | outcome [10]: inactive | outcome [11]: inactive | outcome [12]: inactive | outcome [13]: inactive | outcome [14]: inactive | outcome [15]: inactive | outcome [16]: inactive | outcome [17]: inactive | outcome [18]: inactive | outcome [19]: inactive | outcome [20]: inactive

c1ccc(-c2cccc(-c3ccccc3)c2)cc1
outcome [1]: inactive | outcome [2]: inactive | outcome [3]: inactive | outcome [4]: inactive | outcome [5]: inactive | outcome [6]: inactive | AC50 [7]: 33.5 µM (active) | AC50 [8]: 20 µM (active) | outcome [9]: inactive | AC50 [10]: 29.5 µM (active) | outcome [11]: inactive | outcome [12]: inactive | AC50 [13]: 11.7 µM (active) | outcome [14]: inactive | outcome [15]: inactive | AC50 [16]: 11 µM (active) | AC50 [17]: 20 µM (active) | AC50 [18]: 12.2 µM (active) | AC50 [19]: 20 µM (active) | outcome [20]: inactive

Oc1c(Br)cc(Br)cc1Br
outcome [1]: inactive | outcome [2]: inactive | outcome [3]: inactive | outcome [4]: inactive | outcome [5]: inactive | outcome [6]: inactive | outcome [7]: inactive | outcome [8]: inactive | outcome [9]: inactive | outcome [10]: inactive | outcome [11]: inactive | outcome [12]: inactive | AC50 [13]: 12.1 µM (active) | outcome [14]: inactive | outcome [15]: inactive | outcome [17]: inactive | outcome [18]: inactive | outcome [19]: inactive | outcome [20]: inactive

Oc1c(Cl)cc(Cl)cc1Cl
outcome [1]: inactive | outcome [2]: inactive | outcome [3]: inactive | outcome [4]: inactive | outcome [5]: inactive | outcome [6]: inactive | outcome [7]: inactive | outcome [8]: inactive | outcome [9]: inactive | outcome [10]: inactive | outcome [11]: inactive | outcome [12]: inactive | outcome [13]: inactive | outcome [14]: inactive | outcome [15]: inactive | outcome [16]: inactive | outcome [17]: inactive | outcome [18]: inactive | outcome [19]: inactive | outcome [20]: inactive

Nc1c(Oc2ccccc2)cc(O)c2c1C(=O)c1ccccc1C2=O
outcome [1]: inactive | outcome [2]: inactive | outcome [3]: inactive | outcome [4]: inactive | outcome [5]: inactive | outcome [6]: inactive | outcome [7]: inactive | outcome [8]: inactive | outcome [9]: inactive | AC50 [10]: 17 µM (active) | outcome [11]: inactive | outcome [12]: inactive | outcome [13]: inactive | outcome [14]: inactive | outcome [15]: inactive | outcome [16]: inactive | AC50 [17]: 10 µM (active) | outcome [18]: inactive | outcome [19]: inactive | AC50 [20]: 15.6 µM (active)

O=C(O)C1(c2ccc3c(c2)OC[C@H](Cc2ccc(-c4ccccc4)cc2)[C@H]3O)CCCC1
outcome [1]: inactive | outcome [2]: inactive | outcome [3]: inactive | AC50 [4]: 33.3 µM (active) | outcome [5]: inactive | outcome [6]: inactive | outcome [7]: inactive | outcome [8]: inactive | outcome [9]: inactive | AC50 [10]: 7.31 µM (active) | AC50 [11]: 28 µM (active) | AC50 [12]: 20 µM (active) | AC50 [13]: 4.51 µM (active) | AC50 [14]: 5.5 µM (active) | AC50 [15]: 14.7 µM (active) | AC50 [16]: 6.62 µM (active) | AC50 [17]: 8.18 µM (active) | AC50 [18]: 7.76 µM (active) | AC50 [19]: 11.7 µM (active) | AC50 [20]: 12.8 µM (active)
